The list is not random: actives were taken first. Their share in the collection is about 3.5%.
GPR151 activ: activators of human GPR151, primary screen, cell-based, PathHunter beta-arrestin, luminescence; PathHunter beta-arrestin GPR151 cells; activation, % at 11.2 µM; 650,000 tested, 1% active; AID 1508602, 2020; in the data active = activation above about 4.9%;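 also: 0% = median of compound wells and 100% = cells with positive control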
FBW7 act: FBW7 E3 ligase activators, primary screen, biochemical, AlphaScreen, human; F-box/WD repeat-containing protein 7 (Homo sapiens), Q969H0; AlphaScreen FBW7–phospho-cyclin E peptide binding, activator screen; normalized activity (activation), % at 26.1 µM; 650,000 tested, 0.13% active; in the data active = normalized activity above about 1.9%;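 also: purified mutant Fbw7 with reduced substrate affinity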
TEAD-YAP block: TEAD-YAP interaction inhibition, primary screen, TEAD-YAP interaction inhibitor project, luminescence, HEK-TIYL cells | TEAD-Gal4/YAP UAS-luciferase luminescence | 640,000 tested, 1.4% active | inhibition, % at 9.12 µM; in the data active = inhibition above about 32%;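 also: 0% = median of test compound wells and 100% = reference inhibitor wells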
MITF inh: MITF inhibitors, primary screen, biochemical, AlphaScreen, human; AlphaScreen MITF homodimerization, bead proximity signal; inhibition, % at 2.6 µM; 650,000 tested, 0.91% active; AID 1259374, 2018; in the data active = inhibition above about 50%;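 also: 0% = vehicle wells with protein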
GPR151 confirm: GPR151 activators, triplicate retest, confirmation, cell-based, PathHunter beta-arrestin, luminescence | GPR151 PathHunter beta-arrestin cells, 90 min; % of EA-reagent control over plate median | activation, % at 11.2 µM | shares compounds with GPR151 activ | 6,700 tested, under 10 active;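 active = mean percent activation across replicates above the confirmation screen cutoff of 4.91%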
GPR119 counter: GPR119 activators in beta-arrestin cells, counter-screen for GPR151 activator project, cell-based, PathHunter beta-arrestin, luminescence, triplicate. shares compounds with GPR151 activ. 90 min; 0 = compound-well median, 100 = enzyme-acceptor control. activation, % at 11.2 µM. 6,700 tested, 0.3% active. AID 1508611, 2020;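 active = mean percent activation in the counterscreen above 29.09%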;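 also: counterscreen on off-target GPR119 to flag nonselective hits from the GPR151 activator screen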
Target sequence (Q8TDV5 whole entry, looked up): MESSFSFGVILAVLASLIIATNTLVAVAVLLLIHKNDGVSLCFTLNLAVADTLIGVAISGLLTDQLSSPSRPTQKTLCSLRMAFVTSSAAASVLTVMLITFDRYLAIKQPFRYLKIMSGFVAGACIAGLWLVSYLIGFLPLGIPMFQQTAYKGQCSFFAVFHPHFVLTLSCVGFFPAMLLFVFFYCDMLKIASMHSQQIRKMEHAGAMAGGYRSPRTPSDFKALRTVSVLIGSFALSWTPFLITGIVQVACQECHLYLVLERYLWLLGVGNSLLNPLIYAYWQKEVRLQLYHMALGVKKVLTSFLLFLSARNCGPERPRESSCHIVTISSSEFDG
The depositor's hits bear a star; . = not tested or not shown.

SMILES	GPR151 activ	FBW7 act	TEAD-YAP block	MITF inh	GPR151 confirm	GPR119 counter
COc1cc(/C=C(\C#N)c2ccc([N+](=O)[O-])cc2)ccc1O	0.7	-0.1	4.6	-13.8	.	.
O=C(CSc1ccsc1[N+](=O)[O-])N1CCN(c2ccccn2)CC1	5.3*	0.0	-3.3	-2.6	-0.6	-1.6
CC(=O)Nc1ccc(C(=O)OCC(=O)N(NC(=O)Nc2ccccc2)c2ccccc2)cc1	-0.5	0.1	-1.5	12.3	.	.
O=[N+]([O-])c1cc([N+](=O)[O-])c2nonc2c1Nc1cccc(C(F)(F)F)c1	7.1*	0.6	5.8	18.4	1.0	-10.1
Cc1cn2c3c(=O)n(C)c(=O)n(C)c3nc2n1Cc1ccccc1F	-0.9	-0.3	6.8	-12.7	.	.
O=C1OC(c2ccccc2Br)=N/C1=C\c1ccc(Br)cc1	0.2	0.1	-3.9	2.7	.	.
CCNC(=S)N1CCN(Cc2ccc(F)cc2)CC1	6.6*	0.4	-1.9	12.8	0.0	-9.6
CC(C)CCNC(=O)CC(C)CC1=NS(=O)(=O)c2ccccc2N1 (stereo not drawn)	-1.7	1.1	-4.6	13.6	.	.
Cc1cc(=O)[nH]c(N/N=C/C=C2\N(C)c3ccccc3C2(C)C)n1	5.0*	-0.8	5.7	23.8	0.1	-2.8
COc1cc2nc(Nc3ccccc3)nc(Nc3ccc(N4CCOCC4)cc3)c2cc1OC	8.2*	-0.2	-0.2	20.7	0.5	3.6
COc1cc(C2C(C#N)=C(N)Oc3n[nH]c(-c4cccc([N+](=O)[O-])c4)c32)cc(OC)c1OC(C)=O (stereo not drawn)	-0.9	-0.2	-7.7	-6.4	.	.
COC(=O)c1cc(S(=O)(=O)N2CCC(C)CC2)ccc1F	11.5*	0.9	6.9	18.1	0.7	-4.2
COc1cc(OC)c(-n2c(C)cc(/C=C3/C(=N)N4OC(C)=CC4=NC3=O)c2C)cc1Cl	0.1	0.2	7.0	-2.8	.	.
COCCn1c(SCC(=O)N2CC(=O)Nc3ccccc32)nnc1-c1ccoc1C	7.6*	0.1	-13.9	0.2	1.4	5.0
COc1ccc(NC(=O)c2cccc(-n3cc(NC(=O)Cc4cccc(C)c4)cn3)c2)cc1OC	1.8	0.1	6.8	6.5	.	.
COC(=O)CN1C(=O)S/C(=C/c2ccc(OCC(=O)O)c(Br)c2)C1=O	6.9*	0.2	0.8	10.2	-0.1	-12.3
CC1=C(C(=O)Nc2ccc(C)cc2)C(c2ccccc2Cl)n2ncnc2N1 (stereo not drawn)	0.8	0.0	-9.7	-2.6	.	.
Cc1cc(Cl)ccc1OC(C)C(=O)NCc1ccco1 (stereo not drawn)	6.9*	-0.1	4.2	12.5	1.4	16.1
COC(=O)/C(=C/c1ccc([N+](=O)[O-])cc1)NC(=O)c1ccc(C)cc1	3.2	0.0	-0.7	-17.1	.	.
COc1ccccc1/C=N/NC(=O)NC12CC3CC(CC(C3)C1)C2	-1.0	-0.1	9.2	9.6	.	.
COc1ccc(-c2cc(C(=O)O)c3ccccc3n2)cc1	0.7	0.1	-6.7	21.4	.	.
COc1cc(/C=C2\N=C(c3cc(OC)c(OC)c(OC)c3)OC2=O)cc(Br)c1OC(C)=O	5.5*	0.3	7.0	11.0	-0.3	12.4
CCc1nn(CC(=O)NCCN(C)C2CCCCC2)c(=O)c2cc3sc(C)cc3n12	8.6*	0.0	-1.3	-0.7	0.5	-9.1
CC(C)c1ccc(OCC(=O)O/N=C(\N)c2cccc([N+](=O)[O-])c2)cc1	16.0*	-0.3	-3.6	-10.9	-0.1	-7.1
Oc1c(C(Nc2ccccn2)c2ccc(OC3CCCC3)cc2)ccc2cccnc12 (stereo not drawn)	0.1	-0.1	29.0	-0.7	.	.
SMILES	GPR151 activ	FBW7 act	TEAD-YAP block	MITF inh	GPR151 confirm	GPR119 counter
NC(=O)C1CCN(C(=O)c2ccc3c(=O)n(Cc4ccco4)c(=S)[nH]c3c2)CC1	1.1	0.3	-3.0	-4.3	.	.
CC(=O)Nc1ccc(NC(=O)c2cccc(-c3ccc(C(N)=O)cc3)n2)cc1	12.6*	-0.2	5.2	5.2	0.3	-6.4
O=C(Cn1nnc(-c2ccc([N+](=O)[O-])cc2)n1)NCC1CC1	5.9*	0.5	-4.6	14.0	1.2	4.7
CCN(CC)C(=O)C1CCCN(c2nc3ncnc(Nc4cc(OC)c(OC)c(OC)c4)c3[nH]2)C1 (stereo not drawn)	-0.8	0.0	-15.2	14.3	.	.
Cc1ccc(Sc2ccc3noc4c3c2C(=O)c2ccccc2-4)cc1	10.5*	0.1	0.5	8.9	-1.4	-13.9
CCOC(=O)c1csc(NC(=O)Nc2ccc(Cl)cc2)n1	-1.1	-0.1	-7.2	-5.7	.	.
COc1ccc(CCNc2nc(OC)nc(-c3c(C)noc3C)n2)cc1	-1.9	-0.2	-5.9	-2.8	.	.
COc1ccc(/C=C2\C(=O)NC(=O)N(c3ccc(Br)cc3)C2=O)c(OC)c1	7.3*	-0.1	-6.2	-2.4	-0.2	3.7
CCC(C)NCCOc1ccccc1I (stereo not drawn)	5.4*	-0.1	8.0	23.5	0.4	3.6
c1ccc(-c2nc(-c3cccnc3)cc(N3CCN(c4ccccn4)CC3)n2)cc1	1.2	0.4	2.1	11.2	.	.
O=C(/C=C/Nc1ccc(I)cc1)c1ccco1	-1.0	-0.1	19.0	-7.6	.	.
COc1cccc(CN(C)CCc2ccccn2)c1OC	-0.8	0.0	-2.1	41.0	.	.
CC(=O)NCc1ccc(S(=O)(=O)NCCOc2ccc(C)cc2)cc1	0.9	0.1	5.8	-10.4	.	.
COc1ccc(/C=C2/N=C(c3ccccc3)NC2=O)cc1	5.2*	0.1	-14.6	-3.4	-1.3	-9.1
CCN(CC)C(=O)C1CCCN(c2nc(Nc3cc(OC)c(OC)c(OC)c3)nc(N(CC)CC)n2)C1 (stereo not drawn)	13.5*	0.0	-7.3	-2.2	0.2	-2.7
Fc1cccc2c1NC(c1ccc(Br)cc1)C1CC=CC21 (stereo not drawn)	-0.4	0.0	19.1	0.8	.	.
CCCc1nnc(SCC(=O)N2C(C)CCCC2C)n1C (stereo not drawn)	0.2	0.5	-8.5	2.0	.	.
CCn1c(Cc2ccc(OC)cc2)nnc1SCC(=O)Nc1ccc([N+](=O)[O-])cc1C	0.9	-0.1	1.1	7.2	.	.
CN(CCO)c1ncnc2sccc12	6.6*	0.0	5.9	-1.5	0.4	4.1
